# Screens from PubChem BioAssay.
# RORgamma inh: ROR gamma (mouse) transcription inhibition; P51450; Drosophila S2 Gal4-RORgamma UAS-luciferase reporter, 20 h; Potency, µM (series often up to 53.6 µM), for the others: top-dose activity change, negative = inhibition, actives largely listed as inhibitors; hit rate 5.4% among 310,000; also: potency is read from the fitted curve at half-maximal effect; nearly all actives have a fitted effect of over 60% in size
# Target sequence (P51450 whole entry, looked up, the tested form may be a part): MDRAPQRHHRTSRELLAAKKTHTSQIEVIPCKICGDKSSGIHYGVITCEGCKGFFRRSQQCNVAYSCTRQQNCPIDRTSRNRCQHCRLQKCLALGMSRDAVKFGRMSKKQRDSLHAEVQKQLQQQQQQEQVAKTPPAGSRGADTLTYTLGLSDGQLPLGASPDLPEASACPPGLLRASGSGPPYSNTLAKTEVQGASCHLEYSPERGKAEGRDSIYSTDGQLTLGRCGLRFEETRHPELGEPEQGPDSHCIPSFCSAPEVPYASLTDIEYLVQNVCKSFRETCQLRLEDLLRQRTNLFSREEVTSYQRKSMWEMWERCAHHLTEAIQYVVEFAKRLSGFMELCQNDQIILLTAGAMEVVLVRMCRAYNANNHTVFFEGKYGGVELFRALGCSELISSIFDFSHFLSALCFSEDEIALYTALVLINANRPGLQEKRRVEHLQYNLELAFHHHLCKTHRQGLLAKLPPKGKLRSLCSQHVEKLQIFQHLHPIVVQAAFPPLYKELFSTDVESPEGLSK
#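 Using a luciferase readout, inhibitors were identified by reduced reporter activity in Drosophila cells coexpressing a copper-inducible Gal4–ROR gamma fusion and UAS-driven Photinus luciferase, incubated 20 hr after 700 uM copper sulfate.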
# Gal4-VP16 FLuc: inhibits Gal4-VP16 luciferase reporter, ROR gamma counter-screen; hit rate 3.5% among 310,000; Potency, µM (top dose mostly 53.6 µM), for inactives: at the top dose activity, negative = inhibition, most hits filed as inhibitors; Drosophila S2 Gal4-VP16 UAS-luciferase, luminescence, 20 h;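 also: Gal4-VP16 expression switched on by copper sulfate through the metallothionein promoter; potency is read from the fitted curve at half-maximal effect; nearly all actives have a fitted effect of over 50% in size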
# TDP1 cell noCPT: qHTS for Inhibitors of human tyrosyl-DNA phosphodiesterase 1 (TDP1): qHTS in cells in absence of CPT | DT40 Tdp1-/- hTDP1 cells, no CPT, ATP luminescence, 48 h | Potency, µM (series often up to 46.2 µM), without a hit: top-dose activity change, negative = growth inhibition, most hits filed as inhibitors | hit rate 15% among 420,000; also: potency is read from the fitted curve at half-maximal effect; nearly all actives have a fitted effect of over 55% in size
#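 Stably hTDP1-transfected Tdp1-null chicken DT40 cells were treated with library compounds minus camptothecin and grown for at least 48 hr at 37 °C, after which cellular ATP was quantified by luminescence.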
# DT40 TDP1 CPT: DT40-hTDP1 cell growth loss with CPT; hit rate 12% among 420,000; AID 686979; Potency, µM (top dose mostly 46.2 µM), without a hit: at the top dose activity change, negative = growth inhibition, hits mostly inhibitors; chicken DT40 Tdp1-/-;hTDP1 cells + 20 nM CPT, ATP luminescence, 48 h; also: potency is read from the fitted curve at half-maximal effect; nearly all actives have a fitted effect of over 55% in size
#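 Chicken DT40 Tdp1-/- cells complemented with human TDP1, 400 cells/well, exposed to compounds plus 20 nM camptothecin for at least 48 h at 37 C; viability read as ATP content by CellTiter-Glo luminescence.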
# IL1B secr inh: blocks inflammasome-driven IL-1 beta release | THP-1 LPS/ATP IL-1B secretion, AlphaLISA, 16 h; stronger effect = lower value | activity change, % at 57.5 µM | hit rate 4.7% among 360,000 | AID 743279; in the data active = activity change below about -50%; inconclusive = mostly about -30% to -49%
#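 Secreted IL-1B measured by AlphaLISA bead assay after 16 h compound exposure of THP-1 cells; compounds (final up to 57.5 uM) added 1 h before LPS (250 ng/mL) and ATP (1.25 mM) stimulation; lower signal means less secretion.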
# LDHA inh: inhibitors of human lactate dehydrogenase A; activity change, % (values are at about 110 or 230 µM); hit rate 0.15% among 480,000; purified LDHA, NADH/diaphorase-resazurin fluorescence; stronger effect = lower value; P00338; AID 1347041; in the data active = activity change below about -30%; inconclusive = mostly about -25% to -30%;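 also: plate controls were DMSO wells for no effect and wells without enzyme for full effect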
#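 Human LDH5 at 2 nM final in Tris HCl pH 7.4 with 0.06 mM NADH and 0.2 mM pyruvate, reacted 5 minutes at room temperature. Remaining NADH coupled via diaphorase/resazurin; resorufin fluorescence read at 0 and 20 minutes, normalized to enzyme-free and DMSO wells.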
# Active calls of the source: *; ? = inconclusive; / = no result given. Most compounds without a hit are left out; they make up all but 18% or so of the library. Unless noted, calls follow the shape of the dose curve; as a rule, active = well fitted curve in the direction sought with a large enough effect; inconclusive = small, poorly fitted or top-dose-only effect, or another doubt; inactive = no such curve, though single readings can be large; an effect the other way counts as inactive or inconclusive. Unless noted, % is scaled to controls: 0 for no effect and ±100 for the full control effect.
SMILES,RORgamma inh,Gal4-VP16 FLuc,TDP1 cell noCPT,DT40 TDP1 CPT,IL1B secr inh,LDHA inh
COc1ccc(C(=O)NC2CCCCNC2=O)cc1OC (stereo unspecified),/,/,/,/,/,0
O=c1[nH]cnc2c1c(-c1ccccc1)cn2-c1ccccc1,-15%,-5%,?,?,-12,-10
CC1CCCN(c2ccc(C(=O)Nc3ccc4c(c3)OCO4)cc2[N+](=O)[O-])C1 (stereo unspecified),?,-1%,21µM*,?,-66*,-5
Cc1cc(Oc2ccc(Br)cc2)nc(SCC(=O)c2ccccc2)n1,14%,-5%,21µM*,23µM*,24,-4
COc1nnc(-c2ccc(N3CCOCC3)c(NC(=O)c3ccco3)c2)c2ccccc12,-15%,-2%,26µM*,?,-16,-1
COC(=O)c1cccc(Nc2nc(-c3cccnc3)nc3ccccc23)c1,2%,-3%,9.2µM*,?,-22,-3
CN(C)c1ccc(N=Cc2nc(-c3ccccc3)oc2OC(=O)c2cccc(Br)c2)cc1,-1%,?,16µM*,?,?,0
CCc1ccccc1N1CC(c2nc3ccccc3n2Cc2cccc(C)c2)CC1=O (stereo unspecified),/,/,13µM*,10µM*,/,7
Cn1c(=O)c(C(=O)CN2CCc3ccccc32)c(N)n(Cc2ccccc2)c1=O,3%,-7%,18µM*,13µM*,32,0
C=C(C)C[C@H]1CC=C[C@H](CC(=C)C)[N+]1(C)C,/,/,/,/,/,7
CCCCCCN1C[C@H](n2cc(COC(=O)c3ccccc3)nn2)[C@@H](O)C[C@@H]1c1ccccc1,/,/,23µM*,?,24,1
C=CCn1c(SCc2coc(-c3ccc(F)cc3)n2)nnc1C1CCS(=O)(=O)C1 (stereo unspecified),/,/,/,/,/,-17
O=c1c(C(F)(F)F)cccn1Cc1coc(-c2cccc(F)c2)n1,/,/,/,/,/,-11
N#Cc1nc(-c2ccc(S(=O)(=O)N3CCOCC3)cc2)oc1NCc1ccc2c(c1)OCO2,/,/,/,/,/,-18
Cc1cc(/C=C2/C(=N)N3C(c4ccccc4)=CSC3=NC2=O)c(C)n1-c1ccc(Cl)cc1,/,/,3%,6%,11,-18
Cc1ccccc1NC(=O)C1CC(Cl)=CCC1C(=O)O (stereo unspecified),-5%,-5%,13µM*,?,3,-7
CC(C)n1c(=S)[nH]c2ccccc2c1=O,?,4µM*,?,-7%,12,-4
CCC/C(=N/NC(=O)c1csc(C)c1C)c1ccc(Cl)s1,16µM*,?,-23%,9%,2,-6
CCC(C)NC(=O)c1ccc(-n2c(=S)[nH]c3ccccc3c2=O)cc1 (stereo unspecified),13%,-4%,-16%,-7%,1,0
O=C(C1COc2cc(S(=O)(=O)NCCc3ccc(Cl)cc3)ccc2O1)N1CCCCC1 (stereo unspecified),/,/,/,/,/,1
Cc1ccccc1C(=O)Nc1ccc2nc(N3CCCCC3)cc(C)c2c1,/,/,21µM*,?,/,11
COC(=O)CN1CCN(c2nc3c(c(=O)[nH]c(=O)n3C)n2Cc2ccc(Cl)cc2)CC1,/,/,/,/,/,0
COc1ccc(-c2c3c(=O)n(C)c(=O)n(C)c3c3c(-c4ccccc4)nc4ccccc4n23)cc1,/,/,2.3µM*,-3%,/,-5
CCc1nc2c(OCc3cc(Cl)cc(Cl)c3)cccn2c1N(C)C(=O)Nc1ccccc1OC,/,/,?,23µM*,0,2
CCOC(=O)[C@]12CCC=C1N(Cc1cccc3ccccc13)C(=O)[C@H](CC(=O)N1CCN(C(=O)c3ccco3)CC1)C2,/,/,?,18µM*,?,-1
SMILES,RORgamma inh,Gal4-VP16 FLuc,TDP1 cell noCPT,DT40 TDP1 CPT,IL1B secr inh,LDHA inh
S=C(NCCc1ccccn1)Nc1ccccc1Cl,6.3µM*,13µM*,-1%,-1%,9,-4
c1ccc(CC2CNC2)cc1,/,/,/,/,/,4
CN(C(=O)CSc1nc(N)c2c3c(sc2n1)CSC(C)(C)C3)c1ccccc1,36%,-22%,16µM*,16µM*,-55*,-3
Cc1cccc(C)c1-n1c(SCC(=O)Nc2ccc(C(=O)O)cc2)nnc1-c1cccc([S+](=O)([O-])N2CCCC2)c1,/,/,/,/,/,-1
CSc1ccc(CCNC(=O)C(C)n2nc(C)c3sc4ccccc4c3c2=O)cc1 (stereo unspecified),/,/,?,?,/,-8
Cc1cccc(C)c1NC(=O)C(C1CC1)n1c(=O)c(-c2cc3ccccc3[nH]2)nc2ccccc21 (stereo unspecified),/,/,?,?,-7,1
N/C(=N\c1nc2ccccc2o1)NC(=O)c1ccccc1NC(=O)c1ccccc1,-82%,?,3.7µM*,5.2µM*,6,-6
Cc1ccc(-n2nnnc2SC(C)C(=O)Nc2ccc(Cl)cn2)cc1 (stereo unspecified),-8%,-16%,?,?,-57*,7
Cc1ccc(S(=O)(=O)C(CNS(=O)(=O)c2ccc(Cl)cc2)c2cccnc2)cc1 (stereo unspecified),/,/,/,/,/,-6
Cn1c(=O)c2nc(-c3ccccc3)oc2c2ccccc21,8%,-10%,16µM*,-24%,2,-5
C=CCn1c(CCn2c3ccccc3c3ccccc32)n[nH]c1=S,4µM*,3.2µM*,-25%,-17%,0,-9
CC(C)(C)NC(=O)c1cccc(NC(=O)c2cccnc2)c1,/,/,/,/,/,-7
CC(OC(=O)c1n[nH]c(=O)c2ccccc12)C(=O)c1ccc2c(c1)CCC2 (stereo unspecified),/,/,/,/,/,6
Cc1noc(C)c1S(=O)(=O)NCCc1csc2nc(-c3ccc(Cl)cc3)nn12,/,/,12µM*,23µM*,/,-3
Cc1ccc(C(=O)/C=C/c2c[nH]c3ccccc23)cc1,?,-10%,-18%,-9%,-14,0
Cc1ccc(C2C(C#N)=C(N)Oc3n[nH]c(-c4ccccc4)c32)o1 (stereo unspecified),-34%,-23%,23µM*,13µM*,4,14
Cc1cccc(C)c1NC(=O)Cn1nc(-c2cccs2)ccc1=O,/,/,/,/,/,0
CCCOc1ccccc1NC(=O)/C=C/c1ccc(OC)c(S(=O)(=O)N2CCOCC2)c1,/,/,16µM*,?,-23,-5
Cc1ccccc1NC(=O)COC(=O)c1ccc2ccccc2n1,/,/,/,/,/,5
COC(=O)c1ccc(/C=C(/Cl)c2ncc(-c3ccc(Cl)cc3)o2)cc1,/,/,/,/,/,1
COc1ccccc1CNC(=O)C1CC(c2cccc([N+](=O)[O-])c2)=NO1 (stereo unspecified),?,14%,23µM*,16µM*,12,-10
